From PubChem BioAssay (Tox21)
Results filed as inconclusive are left out. Active and inactive are the calls of the source. Unless noted, calls come from the whole dose curve; as a rule, active = well fitted curve in the direction sought with a large enough effect in the repeat runs; inconclusive = weak or mixed curves; inactive = no such curve, though single readings can be large; an effect the other way counts as inactive or inconclusive.

Tests used:
[1] = qHTS assay to identify small molecule agonists of H2AX (AID 1224845; active = well fitted activation curve with a large enough effect in the signal ratio in the repeat runs, not every such curve was filed as active; the % refers to the signal ratio)
How it was run: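 Wild-type CHO-K1 cells plated overnight, then exposed 3 hr at 37C to compounds at 15 concentrations (0.76% DMSO). Lysed, then HTRF anti-pH2AX(S139)-cryptate/anti-H2AX-d2 detection after 24 hr at room temperature; emissions 665 and 620 nm.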

[2] = qHTS assay to identify small molecule agonists of the hypoxia (HIF-1) signaling pathway (AID 1224846; active = well fitted activation curve with a large enough effect in the signal ratio in the repeat runs, not every such curve was filed as active; the % refers to the signal ratio)
How it was run: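 HRE-bla ME-180 cells (beta-lactamase reporter under hypoxia response element) were plated at 2,000 cells/well in medium with 0.5% dialyzed FBS, rested 5 hrs, then given compounds in DMSO for 17 hrs at 37C, 5% CO2. Reporter induction was read with CCF4-AM FRET substrate.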

[3] = qHTS assay to identify small molecule agonists of the estrogen related receptor (ERR) signaling pathway from Tox21 library (AID 1224849; calls by dose curve; note: nearly all actives have a fitted effect of over 15% in size); settings: ERR reporter cell line, ONE-Glo luciferase, 18 h; at 92.4 µM (top of the series) unless noted
How it was run: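 ERR reporter cell line (NTP) seeded, rested 6 h at 37 C/5% CO2, then pinned with Tox21 compounds in DMSO. After 18 h at 37 C, ONE-Glo luciferase luminescence was read following 30 min at room temperature.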

[4] = qHTS RealTime-Glo MT Cell Viability Assay in HepG2 cells - 24 hour (AID 1224867); note: nearly all actives have a fitted effect of over 50% in size
How it was run: (§1)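 Cells + NanoLuc/prosubstrate dispensed (600 cells/well) → 5 h at 37 C/5% CO2 → compounds in DMSO transferred → 40 h incubation at 37 C, luminescence read at 0, 8, 16, 24, 32, 40 h.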

[5] = qHTS RealTime-Glo MT Cell Viability Assay in HEK293 cells - 32 hour (AID 1224868); note: top concentration of the series differs between compounds; nearly all actives have a fitted effect of over 50% in size
How it was run: (§2)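 Tox21 10K qHTS, HEK293, 600 cells/well, RealTime-Glo reagent co-dispensed with cells; 5 h preincubation, compound by pintool, 37 C, luminescence at 0–40 h.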

[6] = qHTS RealTime-Glo MT Cell Viability Assay in HepG2 cells - 40 hour (AID 1224870); note: nearly all actives have a fitted effect of over 50% in size
How it was run: (§3)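 HepG2 cells mixed with RealTime-Glo MT reagents (NanoLuc plus cell-permeant prosubstrate) were seeded at 600 cells/well, incubated 5 h at 37 C/5% CO2, then pinned with compounds in DMSO; nonlytic luminescence tracked viability during 40 h treatment.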

[7] = A CellTox Green Cytotoxicity Assay to monitor cytotoxicity in HEK293 cells - 40 hour (AID 1224871); note: nearly all actives have a fitted effect of over 45% in size
How it was run: (§4)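 HEK293 cells premixed with CellTox Green dye were seeded at 600 cells/well and left 5 h at 37 C/5% CO2 before pin transfer of 23 nL compound in DMSO. Fluorescence from dye bound to dead-cell DNA was read during 40 h treatment.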

[8] = qHTS RealTime-Glo MT Cell Viability Assay in HEK293 cells - 16 hour (AID 1224872); note: top concentration of the series differs between compounds; nearly all actives have a fitted effect of over 50% in size
How it was run: as §2

[9] = qHTS RealTime-Glo MT Cell Viability Assay in HepG2 cells - 8 hour (AID 1224873); note: nearly all actives have a fitted effect of over 55% in size
How it was run: as §3

[10] = qHTS RealTime-Glo MT Cell Viability Assay in HEK293 cells - 40 hour (AID 1224874); settings: RealTime-Glo luminescence; max response: active compounds read low; note: nearly all actives have a fitted effect of over 50% in size
How it was run: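 HEK293 cells mixed with RealTime-Glo reagents (NanoLuc plus cell-permeant prosubstrate) at 600 cells/well, preincubated 5 h at 37 C/5% CO2, then given 23 nL compound in DMSO. Nonlytic luminescence from viable cells was read at 0, 8, 16, 24, 32 and 40 h.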

[11] = A CellTox Green Cytotoxicity Assay to monitor cytotoxicity in HEK293 cells - 24 hour (AID 1224875); note: nearly all actives have a fitted effect of over 45% in size
How it was run: as §4

[12] = A CellTox Green Cytotoxicity Assay to monitor cytotoxicity in HepG2 cells - 16 hour (AID 1224876); note: nearly all actives have a fitted effect of over 45% in size
How it was run: (§5)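 HepG2 cells were seeded together with the CellTox Green dye at 600 cells/well, left 5 h at 37 C/5% CO2, then given compounds in DMSO. Fluorescence from dye bound to dead-cell DNA was read repeatedly over 40 h of treatment at 37 C.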

[13] = qHTS RealTime-Glo MT Cell Viability Assay in HepG2 cells - 32 hour (AID 1224877); note: nearly all actives have a fitted effect of over 55% in size
How it was run: as §1

[14] = A CellTox Green Cytotoxicity Assay to monitor cytotoxicity in HepG2 cells - 24 hour (AID 1224878); note: nearly all actives have a fitted effect of over 45% in size
How it was run: as §5

[15] = A CellTox Green Cytotoxicity Assay to monitor cytotoxicity in HepG2 cells - 40 hour (AID 1224879); note: nearly all actives have a fitted effect of over 40% in size
How it was run: as §5

[16] = qHTS assay to identify small molecule agonists of H2AX - cell viability counter screen (AID 1224847; calls by dose curve; note: top concentration of the series differs between compounds; nearly all actives have a fitted effect of over 30% in size)
How it was run: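 Cells plated first: CHO-K1, 1000 per well in 10% FBS medium, incubated overnight at 37C. Then 15-point compound titration added (final DMSO 0.76%) for 3 hr. Finally CellTiter-Glo added and luminescence read.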

[17] = qHTS assay to identify small molecule agonists of the hypoxia (HIF-1) signaling pathway - cell viability counter screen (AID 1224844; calls by dose curve; note: nearly all actives have a fitted effect of over 50% in size)
How it was run: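 HRE-bla ME-180 cells in medium with 0.5% dialyzed FBS were preincubated 5 hrs at 37C, exposed to compounds for 17 hrs, then viability was read as CellTiter-Glo luminescence after 30 min at room temperature, in the reporter wells.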

[18] = qHTS assay to identify small molecule antagonists of the estrogen related receptor (ERR) signaling pathway from Tox21 library (AID 1224848); note: nearly all actives have a fitted effect of over 50% in size
How it was run: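 Cells: ERR line, 2,000/well; 6 h preincubation 37 C/5% CO2. Cpd in DMSO via pin tool; 18 h, 37 C. ONE-Glo, 30 min RT, luminescence.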

[19] = A CellTox Green Cytotoxicity Assay to monitor cytotoxicity in HEK293 cells - 0 hour (AID 1224869); note: nearly all actives have a fitted effect of over 50% in size
How it was run: as §4
% is set by controls: 0 for no effect and ±100 for the full control effect.

Cc1cccc(N(C)C(=S)Oc2ccc3c(c2)CCC3)c1
inactive: Potency [1] | outcome [2] | activity change, positive = activation [3] -21.2% [at 42.5 µM] | Potency [4] | Potency [5] | Potency [6] | Potency [7] | Potency [8] | Potency [9] | max response [10] -16.2% | Potency [11] | Potency [12] | Potency [13] | Potency [14] | Potency [15]

C=CC(=O)[O-].C=CC(=O)[O-].[Zn+2]
inactive: Potency [1] | outcome [2] | Potency [16] | Potency [5] | Potency [6] | Potency [7] | Potency [8] | Potency [9] | max response [10] 0.547% | Potency [11] | Potency [12] | Potency [13] | Potency [14] | Potency [15]

Cc1ccc(OC(=O)c2ccccc2O)cc1
inactive: Potency [17] | outcome [2] | Potency [18] | activity change, positive = activation [3] 2.99% | Potency [4] | Potency [5] | Potency [19] | Potency [6] | Potency [8] | Potency [9] | max response [10] -11.7% | Potency [11] | Potency [12] | Potency [13] | Potency [14] | Potency [15]
